# Assay results as given in the supplement of paper PMC10042075.
# Structures can show the parent of a compound that is named as a salt.
# System: LASCPC-01
# Assay: cell viability relative to DMSO control (fraction); higher = less growth inhibition (more viable cells)
# Details: 2 µM; 72 h
# Protocol: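 High-throughput single-dose screen in the LASCPC-01 NEPC cell line in 384-well plates. Cells were treated with each compound at 2 µM for 72 h, and viability was read by CellTiter-Glo luminescence. Values are normalised to the DMSO control (compound/DMSO) from three replicates; only the 5-HT-related subset of the 7315-compound library is given.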
row,SMILES,cell viability
1,c1ccc2c(N3CCNCC3)cccc2c1 [1-(1-Naphthyl)piperazine hydrochloride],1.08
